{"source": "PubChem BioAssay (NCI)", "note": "This is part of a sample that, as a whole, favours compounds with a hit. Of some 83,000 tested, about 20% had one in any assay.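 How to read the values: 0–100, growth inhibition (40 = 60% inhibited); 0, no net growth; -100 to 0, cell death (-40 = 40% of starting cells died; -100 = all dead).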 Unmarked numbers belong to inactive results. Activity calls are given as the source filed them."}
{"test_system": "UO-31 renal", "assay": "NCI-60 one-dose screen, 48 h (100 = growth as untreated, 0 = no growth, -100 = all killed)", "conditions": "10 µM unless noted", "description": "Growth inhibition of the UO-31 human tumor cell line is measured as a screen for anti-cancer activity. Cells are grown in 96 well plates and exposed to the test compound for 48 hours. Compounds are tested at a single concentration, which is 10^-5 M for most compounds. The reported endpoint is percent growth (GI% or GIPRCNT), where numbers from 0 - 100% represent growth inhibition, and numbers from -100% - 0 represent cell death. For example, a value of 40 represents 60% growth inhibition. A value of 0 means no net growth occurred over the course of the experiment. A value of -40 indicates 40% of cells at the beginning of the experiment died by the end of the experiment. A value of -100 means all cells are dead at the end of the experiment.\nNCI-60 Human Tumor Cell Lines Screen was performed using the standard one-dose NCI protocol, which is described in more detail at https://dtp.cancer.gov/discovery_development/nci-60/default.htm.\nCompounds with GIPRCNT values below 10 were considered active. Activity score was based on GIPRCNT using the following formula: […]\nScore is 0 for GIPRCNT values of 100 or above, 50 for GIPRCNT values of 0, and 100 for GIPRCNT values of -100."}
{"compound": "CC(=O)OC1Oc2cc(C)c(C)cc2-c2oc(=O)c(-c3ccc(F)cc3)cc21", "note": "(stereo not given)", "growth": "62.2%"}
{"compound": "CC1=NOCC(=O)N1", "growth": "96.5%"}
{"compound": "CSCCC1NC(=O)C(C(C)=Nc2ccccc2)=C1O", "note": "(stereo not given)", "growth": "93.4%"}
{"compound": "CCN(CC)CCCC(C)Nc1cnc(C(=O)Nc2cc(C)cc3cccnc23)cn1", "note": "(stereo not given)", "growth": "63.3%"}
{"compound": "COC(=O)c1cc2oc(/C=N/NC(=O)c3cc4oc(-c5cccc(C(F)(F)F)c5)cc4[nH]3)cc2n1Cc1ccccc1", "growth": "91.5%"}
{"compound": "CCOc1cccc(/C=N/NC(=O)Cc2ccc(Nc3ccnc(C(F)(F)F)c3)cc2)c1O", "growth": "3.59% (active)"}
{"compound": "COc1ccc(-c2oc(=O)ccc2-c2cc(OC)c(OC)c(OC)c2)cc1F", "growth": "47.3%"}
{"compound": "Nc1nc2ccc([C@@H]3Nc4ccc5[nH]ncc5c4[C@H]4[C@H]5CCC(C5)[C@H]43)cc2s1", "growth": "30.4%"}
{"compound": "CCCNC(=S)N/N=C(\\C)c1ccccn1", "growth": "-0.774% (active)"}
{"compound": "COc1ccc2c(c1)CCCC21C(=O)Nc2ccccc21", "note": "(stereo not given)", "growth": "82.4%"}
{"compound": "CCCCn1c(C)nc2ccc(Nc3nc(Cl)nc4nc[nH]c34)cc21", "growth": "57.8%"}
{"compound": "Cc1cc2nc3c(=O)[nH]c(=O)nc-3n(CC=O)c2cc1C", "growth": "106%"}
{"compound": "CC(C)(C)c1ccc(Cn2c(-c3nonc3N)nc3ccccc32)cc1", "growth": "51.4%"}
{"compound": "COc1cc(C2CC(c3ccc(Nc4ccnc5cc(Cl)ccc45)cc3)=NN2c2ccccc2)cc(OC)c1OC", "note": "(stereo not given)", "growth": "57.8%"}
{"compound": "Clc1ccc(Nc2ncnc3c2sc2ncccc23)cc1", "growth": "-13.8% (active)"}
{"compound": "COc1ccc2[nH]c(O)c(/C=c3/ccc4c(c3)N=C(c3ccc(C(F)(F)F)cc3)N=4)c2c1", "growth": "91.3%"}
{"compound": "CC1(C)C2CCC(O)(C(=O)O)C1C2", "note": "(stereo not given)", "growth": "81.9%"}
{"compound": "CC(C)CC(NC(=O)OCC1c2ccccc2-c2ccccc21)C(=O)O", "note": "(stereo not given)", "growth": "94.2%"}
{"compound": "COc1ccc(-c2cn(-c3cccc(C(=O)/C=C/c4ccc(O)c(OC)c4)c3)c(=O)[nH]2)cc1", "growth": "19%"}
{"compound": "COc1ccc(C2CC(c3cccc(Nc4ccnc5cc(Cl)ccc45)c3)=NN2c2ccccc2)cc1", "note": "(stereo not given)", "growth": "77.4%"}
{"compound": "CC(CN1CCN(C)CC1)CN1c2ccccc2Sc2ccc(C(F)(F)F)cc21", "note": "(stereo not given)", "growth": "39.2%"}
{"compound": "Cn1c(=O)c2[nH]c(Cc3ccc4c(c3)OCO4)nc2n(C)c1=O", "growth": "93.5%"}
{"compound": "CCCC(CCC)NCC(O)c1cc(-c2ccc(C(F)(F)F)cc2)nc(C(F)(F)F)c1", "note": "(stereo not given)", "growth": "-44.9% (active)"}
{"compound": "O=C(O)c1ccccc1N=Cc1ccccc1", "growth": "97.5%"}
{"compound": "CC(=O)c1nn(-c2ccccc2)/c(=N\\N=C\\c2coc3ccc(F)cc3c2=O)s1", "growth": "69.6%"}
{"compound": "Cc1n(Cc2ccc3ccccc3n2)cc[n+]1Cc1ccc2ccccc2c1", "growth": "81%"}
{"compound": "CN=C1C=C/C(=N/N=c2/ccn(O)cc2C)C=C1C", "growth": "77.6%"}
{"compound": "N#Cc1nc(-c2cccc(Br)c2)cc(-c2ccc(Nc3nc(N4CCCCC4)nc(N4CCCCC4)n3)cc2)c1N", "growth": "-78.8% (active)"}
{"compound": "COc1ccc(/C=C/C(=O)c2ccc(NC(=O)CSc3nnc(-c4ccc(Cl)cc4)n3-c3ccccc3)cc2)cc1", "growth": "79.8%"}
{"compound": "O=C1C2=C(C(=O)c3c(O)ccc(O)c31)N(c1ccc(N3CCOCC3)nc1)Cc1ccccc1O2", "growth": "-100% (active)"}
{"compound": "COc1ccc(/C=C/C(=O)c2ccc(NC(=O)CSc3nnc(-c4ccc(OC)cc4)n3-c3ccccc3)cc2)cc1", "growth": "79.3%"}
{"compound": "CCCCN(CCCC)CCCN=c1nc2c(c(N)n1-c1ccccc1)c(=S)n(-c1ccccc1)c(=S)n2-c1ccccc1", "growth": "-80.9% (active)"}
{"compound": "O=C1/C(=C\\c2cccn2C(=O)c2ccccc2)c2ccccc2N1c1c(Cl)cccc1Cl", "growth": "66.8%"}
{"compound": "C/C(=N\\NC(=S)Nc1ccccc1)c1ccccn1", "growth": "-1.12% (active)"}
{"compound": "COc1ccc(/C(=C\\c2cc(OC)c(OC)c(OC)c2)C(=O)N2CCN(c3ccccc3)CC2)cc1O", "growth": "69.7%"}
{"compound": "O=C(CI)NCCNc1cccc2c(S(=O)(=O)O)cccc12", "growth": "93.4%"}
{"compound": "Cc1ccccc1CNc1ncnc2[nH]ncc12", "growth": "37%"}
{"compound": "COc1cc(Cn2c(-c3ccccc3)cc3c2-c2oncc2CC3)cc(OC)c1OC", "growth": "4.35% (active)"}
{"compound": "Nc1n[nH]c2ccc([C@@H]3Nc4c(F)cc5[nH]ncc5c4[C@H]4C5CCC(C5)[C@@H]34)cc12", "note": "(stereo not given in full)", "growth": "28.2%"}
{"compound": "C#CC[C@@H]1C[C@]2(C)[C@H]3CC[C@@H]4[C@H]5C(C(=C)C)CC[C@]5(C(=O)NCCCCN)CC[C@@]4(C)[C@]3(C)CC[C@H]2C(C)(C)[C@H]1OC(C)=O", "note": "(stereo not given in full)", "growth": "-97.1% (active)"}
